Experimental data: PubChem BioAssay (Tox21)
Results filed as inconclusive are left out. The source made the active and inactive calls. Calls follow the shape of the dose curve; as a rule, active = well fitted cell-killing curve with a large enough effect in the repeat runs; inconclusive = weak or mixed curves, or effect the other way; inactive = no such curve, though single readings can be large or run the other way.

assay: qHTS assay to identify small molecule antagonists of the retinoid-related orphan receptor gamma (ROR-gamma) signaling pathway - cell viability counter screen (AID 1159520); settings: Tet-on RORgamma CHO cells viability, ATP luminescence, 16 h; series mostly up to 92.4 µM; activity, negative = cytotoxicity: at the top concentration; also: nearly all actives have a fitted effect of over 50% in size
Source text: U.S. Tox21 Program National Center for Advancing Translational Sciences [NCATS] NIH Chemical Genomics Center [NCGC] U.S. Environmental Protection Agency [EPA] National Institutes of Environmental Health Sciences [NIEHS] National Toxicology Program [NTP] U.S. Food and Drug Administration [FDA] Tox21 Assay Overview: Nuclear steroid hormone receptors are involved in many biological processes including inflammatory responses, cell proliferation, and apoptosis. Environmental factors or compounds disrupting these nuclear receptor pathways and gene expression may promote susceptibility to immunotoxicants and autoimmune diseases. One important group of these expression factors are the retinoid-related orphan receptors. To assess compounds that may interfere with the retinoid-related orphan receptor gamma (ROR-gamma) transcription factor, a cell-based luciferase assay was used. The CHO cell-based assay utilizes a TET-inducible ROR expression factor and ROR response element-LUC reporter gene. Reporter gene activity was induced using Doxycycline Hyclate and measured after 16 hr incubation. Tet-on ROR gamma CHO cells were used to screen against the Tox21 10K compound library for cytotoxicity by measuring the viability of the cells based on the quantitation of the ATP.
Tox21 Assay Protocol Summary: Tet-on ROR gamma CHO cells were dispensed at 1,000 cells in 4 uL of culture medium per well into white wall/solid bottom 1536-well plates using a Multidrop Combi (Thermo Scientific, Waltham, MA) dispenser. Following incubation at 37 C and 5% CO2 for 4 hr, 23 nL of compounds dissolved in DMSO, positive controls or DMSO only were transferred by a Pintool station (Kalypsys, San Diego, CA) and after 2 hr incubation at 37 C, one ul of 1 uM (final concentration) of Doxycycline Hyclate was added to all the wells by using a Flying Reagent Dispenser (FRD) (Aurora Discovery, San Diego, CA). After 16 hr incubation at 37 C and 5% CO2, 5 uL of CellTiter-Glo reagent (Promega Corporation, Madison, WI) was added to each assay plate using FRD. After 30 min incubation at room temperature, luminescence was quantified on a ViewLux plate reader (Perkin Elmer, Waltham, MA).
% is scaled to controls: 0 for no effect and ±100 for the full control effect; potency is read from the fitted curve at half-maximal effect.

| Compound | activity, negative = cytotoxicity | Potency |
| --- | --- | --- |
| O=C(c1ccc(F)cc1)C1CCN(CCn2c(=S)[nH]c3ccccc3c2=O)CC1 | -6.71% [at 42.5 µM] (inactive) | – |
| CC1=CC[C@H](C(C)C)C=C1 | -2.49% (inactive) | – |
| Clc1ccc(Cn2c(CN3CCCC3)nc3ccccc32)cc1 | -0.478% [at 42.5 µM] (inactive) | – |
| CO[C@@H]1[C@H](OC(=O)/C=C/C=C/C=C/C=C/C(=O)O)CC[C@]2(CO2)[C@H]1[C@@]1(C)O[C@@H]1CC=C(C)C | -8.55% (inactive) | – |
| CCO[C@H](Cc1ccc(OCCc2ccc(OS(C)(=O)=O)cc2)cc1)C(=O)O | 0.795% [at 42.5 µM] (inactive) | – |
| O=C(NCC1CN(c2ccc(N3CCOCC3=O)cc2)C(=O)O1)c1ccc(Cl)s1 (stereo not given) | -3.42% [at 42.5 µM] (inactive) | – |
| Nc1c(CC(=O)O)cccc1C(=O)c1ccc(Br)cc1 | 5.1% [at 42.5 µM] (inactive) | – |
| O=C(O)c1ccc(S(=O)(=O)O)cc1C(=O)O | -1.66% (inactive) | – |
| COc1cc(Cl)c(OC)cc1N | -8.06% (inactive) | – |
| CC(=O)c1ccc2c(c1)N(CCCN1CCC(CCO)CC1)c1ccccc1S2 | -9.66% [at 42.5 µM] (inactive) | – |
| CC1=CCCC(C)(C)C12CCC(C)O2 (stereo not given) | 2.32% (inactive) | – |
| CCCC(=O)Nc1ccc(O)c(C(C)=O)c1 | 0.416% [at 42.5 µM] (inactive) | – |
| CCCCC(CC)COC(=O)COc1ccc(Cl)cc1Cl (stereo not given) | -5.64% (inactive) | – |
| CCN(CC)c1ccc2c(-c3ccccc3C(=O)O)c3ccc(=[N+](CC)CC)cc-3oc2c1 | – | 19.3 µM (active) |
| CC(=O)[O][Al] | -17.6% (inactive) | – |
| CCCCCCCCCCCCCCCCOS(=O)(=O)O | 9.28% [at 42.5 µM] (inactive) | – |
| c1ccc(CNCCNCc2ccccc2)cc1 | -0.829% [at 42.5 µM] (inactive) | – |
| CCN(CC)CCNC(=O)c1cc(Br)c(N)cc1OC | -2.87% [at 42.5 µM] (inactive) | – |
| NC(=O)C(c1ccccc1)(c1ccccc1)[C@@H]1CCN(CCc2ccc3c(c2)CCO3)C1 | -14.4% [at 42.5 µM] (inactive) | – |
| Cc1cccc(Nc2ccccc2)c1 | -18.5% (inactive) | – |

| Compound | activity, negative = cytotoxicity | Potency |
| --- | --- | --- |
| COC(C)OC | -9.41% (inactive) | – |
| CCCCCCCCCCCCN1CCCCCC1=O | -15.3% (inactive) | – |
| OCc1cc(C(O)CNCCCCCCOCCCCc2ccccc2)ccc1O (stereo not given) | -11.5% [at 42.5 µM] (inactive) | – |
| N=c1ccn2c(n1)O[C@H]1[C@H](O)[C@@H](CO)O[C@H]12 | 1.19% (inactive) | – |
| CC(C)(CO)[N+](=O)[O-] | 1.52% (inactive) | – |
| CCOC(=O)C(F)(F)F | 1.27% (inactive) | – |
| Cc1ccc(N=Nc2c(O)c(C(=O)O)cc3ccccc23)c(S(=O)(=O)O)c1 | -2.36% [at 42.5 µM] (inactive) | – |
| CCCCc1nc2cccnc2n1Cc1ccc(-c2ccccc2-c2nnn[nH]2)cc1 | 1.06% (inactive) | – |
| CC1OC(=O)C(C)OC1=O (stereo not given) | 0.391% (inactive) | – |
| CCN(CC)c1ccc(C(=C2C=CC(=[N+](CC)CC)C=C2)c2cc(S(=O)(=O)O)ccc2S(=O)(=O)[O-])cc1 | – | 13.3 µM (active) |
| Cn1c(=O)cc(Oc2ccc(F)cc2F)c2cnc(NCC(C)(C)O)nc21 | -8.2% (inactive) | – |
| NCc1ccccc1Sc1ccccc1CO | 1.61% [at 42.5 µM] (inactive) | – |
| CCOCC(O)COc1ccc(NC(=O)CC[S+](C)C)cc1 (stereo not given) | 2.63% [at 42.5 µM] (inactive) | – |
| COc1cc2nc(N(C)CCCNC(=O)C3CCCO3)nc(N)c2cc1OC (stereo not given) | -13.6% [at 42.5 µM] (inactive) | – |
| Brc1c2ccccc2cc2ccccc12 | -13.3% (inactive) | – |
| CCCOC(C(=O)OC1CCN(C)CC1)(c1ccccc1)c1ccccc1 | -7.28% [at 42.5 µM] (inactive) | – |
| C/C=C/C(=O)CC | 4.4% [at 19 µM] (inactive) | – |
| O=C1CCC(=O)O1 | 2.96% (inactive) | – |
| O=C(O)c1ccco1 | 2.25% (inactive) | – |
| OC[C@H]1O[C@@H](OCCc2ccc(O)cc2)[C@H](O)[C@@H](O)[C@@H]1O | 0.831% [at 42.5 µM] (inactive) | – |
